{"source": "PubChem BioAssay (NCATS)", "note": "Records with an inconclusive call do not appear. Entries that show only a call come without a potency. Calls of active or inactive are those of the source. Unless noted, calls follow the shape of the dose curve; as a rule, active = well fitted inhibition curve with a large enough effect; inconclusive = small, poorly fitted or top-dose-only effect; inactive = flat fitted curve, though single readings scatter."}
{"target": "Nucleoprotein (Lymphocytic choriomeningitis virus (strain Armstrong)) (UniProt P09992)", "sequence (P09992 whole entry, looked up)": "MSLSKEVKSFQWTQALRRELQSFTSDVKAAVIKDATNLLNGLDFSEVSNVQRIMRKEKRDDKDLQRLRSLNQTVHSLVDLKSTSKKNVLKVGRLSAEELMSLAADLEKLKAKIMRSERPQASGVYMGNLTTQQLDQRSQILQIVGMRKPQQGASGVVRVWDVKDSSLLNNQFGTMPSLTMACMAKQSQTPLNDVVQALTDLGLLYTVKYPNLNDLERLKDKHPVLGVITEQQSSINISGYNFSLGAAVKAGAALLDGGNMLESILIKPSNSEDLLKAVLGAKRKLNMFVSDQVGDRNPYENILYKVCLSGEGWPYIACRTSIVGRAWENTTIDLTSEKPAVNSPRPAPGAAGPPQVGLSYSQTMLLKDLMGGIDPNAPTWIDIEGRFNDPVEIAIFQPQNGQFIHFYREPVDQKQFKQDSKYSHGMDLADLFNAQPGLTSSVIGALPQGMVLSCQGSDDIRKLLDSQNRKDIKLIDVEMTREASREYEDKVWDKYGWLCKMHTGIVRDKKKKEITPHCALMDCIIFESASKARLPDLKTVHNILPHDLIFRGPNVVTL", "test": "qHTS for Inhibitors of the Functional Ribonucleoprotein Complex (vRNP) of Lymphocytic Choriomeningitis Arenaviruses (LCMV): LCMV Primary Screen - GLuc reporter signal (AID 1347086; calls by dose curve; also: nearly all actives have a fitted effect of over 70% in size)", "conditions": "LCMV minigenome vRNP cell assay, Gaussia luciferase reporter; series mostly up to 57.5 µM"}
{"compound": "C=C[C@@H]1CN2CCC1C[C@@H]2C(O)c1ccnc2ccc(OC)cc12", "note": "(stereo partly specified)", "Potency": "inactive"}
{"compound": "O=C(CS(=O)Cc1ccco1)NCC=CCOc1cc(CN2CCCCC2)ccn1", "note": "(stereo unspecified)", "Potency": "inactive"}
{"compound": "CC(=O)C1=C(O)C=C2Oc3c(C(C)=O)c(O)c(C)c(O)c3C2(C)C1=O", "note": "(stereo unspecified)", "Potency": "inactive"}
{"compound": "COc1ccc(-c2coc3cc(O)ccc3c2=O)cc1", "Potency": "inactive"}
{"compound": "NC(=O)NN=Cc1ccc([N+](=O)[O-])o1", "Potency": "inactive"}
{"compound": "CC(=O)N[C@@H]1[C@H](O[C@@H]2c3ccc(c(Cl)c3)Oc3cc4cc(c3O[C@H]3O[C@H](CO)[C@@H](O)[C@H](O)[C@H]3NC(=O)CCCCCCCC(C)C)Oc3ccc(cc3Cl)C[C@H]3NC(=O)[C@H](N)c5ccc(O)c(c5)Oc5cc(O)cc(c5)[C@H](NC3=O)C(=O)N[C@H]4C(=O)N[C@H]3C(=O)N[C@@H]2C(=O)N[C@@H](C(=O)O)c2cc(O)cc(O[C@H]4O[C@H](CO)[C@@H](O)[C@H](O)[C@H]4O)c2-c2cc3ccc2O)O[C@H](CO)[C@@H](O)[C@@H]1O", "Potency": "inactive"}
{"compound": "O=C(O)C1=NC(C(=O)O)CC(C=CN2c3cc(O)c(OC4OC(CO)C(O)C(O)C4O)cc3CC2C(=O)O)=C1", "note": "(stereo unspecified)", "Potency": "inactive"}
{"compound": "C[N+]1(C)[C@@H]2C[C@@H](OC(=O)C(O)(c3cccs3)c3cccs3)C[C@H]1[C@@H]1O[C@@H]12", "Potency": "inactive"}
{"compound": "COC(=O)[C@@H]1[C@H]2C[C@@H]3c4[nH]c5ccccc5c4CCN3C[C@@H]2CC[C@@H]1O", "Potency": "inactive"}
{"compound": "CN[C@@H]1[C@@H](O)[C@@H](O[C@@H]2[C@@H](O)[C@H](O[C@H]3O[C@H](CN)[C@@H](O)[C@H](O)[C@@H]3O)[C@@H](N)C[C@@H]2NC(=O)[C@@H](O)CN)OC[C@]1(C)O", "Potency": "inactive"}
{"compound": "CN(C1CCc2c(c3ccccc3n2CC(=O)O)C1)S(=O)(=O)c1ccc(F)cc1", "note": "(stereo unspecified)", "Potency": "inactive"}
{"compound": "CN(C)CCC=C1c2ccccc2COc2ccc(CC(=O)O)cc21", "Potency": "inactive"}
{"system": "CRL-7250", "test": "qHTS assay to identify novel small-molecules to repurpose for Merkel cell carcinoma treatment (AID 1296009); also: nearly all actives have a fitted effect of over 60% in size", "conditions": "MCC and control cell lines, CellTiter-Glo viability, 72 h; series mostly up to 92 µM", "outline": "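Luminescence from CellTiter-Glo, read 10 min after addition at room temperature, reported viability following a 72 hr, 37 degree celsius treatment with NPC or MIPE compounds in titration; values normalized to plate controls.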"}
{"compound": "COc1c(O)cc2c(c1O)[C@@H]1O[C@H](CO)[C@@H](O)[C@H](O)[C@H]1OC2=O", "Potency": "inactive"}
{"compound": "COc1cc([C@H]2Oc3cc([C@H]4Oc5cc(O)cc(O)c5C(=O)[C@H]4O)ccc3O[C@H]2CO)ccc1O", "Potency": "inactive"}
{"compound": "OC[C@H]1O[C@@H](Oc2cc(O)cc(C=Cc3ccc(O)cc3)c2)[C@H](O)[C@@H](O)[C@H]1O", "Potency": "inactive"}
{"compound": "CN(C)CCOc1ccc(-c2nc(-c3ccc4c(c3)CCC4=NO)c(-c3ccncc3)[nH]2)cc1", "Potency": "inactive"}
{"compound": "CC1(C)S[C@H]2[C@H](NC(=O)[C@@H](N)c3ccc(O)cc3)C(=O)N2[C@@H]1C(=O)O", "Potency": "inactive"}
{"compound": "O=C(NNC(=O)c1ccc(CNS(=O)(=O)c2ccc(F)c(Cl)c2)cc1)c1ccccc1", "Potency": "inactive"}
{"compound": "CNC[C@@H](O)[C@@H](O)[C@H](O)[C@H](O)CO", "Potency": "inactive"}
{"compound": "CC(C)(O)[C@H]1CC[C@@](C)([C@H]2[C@@H](O)C[C@@]3(C)[C@@H]4C[C@H](O[C@@H]5O[C@H](CO)[C@@H](O)[C@H](O)[C@@H]5O)[C@H]5C(C)(C)[C@@H](O[C@@H]6OC[C@@H](O)[C@H](O)[C@@H]6O)CC[C@@]56C[C@@]46CC[C@]23C)O1", "Potency": "inactive"}
{"compound": "CC(C)(Cc1ccc2ccccc2c1)NC[C@@H](O)COc1cccc(Cl)c1C#N", "Potency": "inactive"}
{"compound": "CN(C)c1nc(Cc2ccc(NC(=O)c3ccc(C(F)(F)F)cc3)cc2)nc(N(C)C)c1CC(=O)O", "Potency": "inactive"}
{"compound": "CC(=O)O[C@]1(C(C)=O)CC[C@H]2[C@@H]3C=C(C)C4=CC(=O)CC[C@]4(C)[C@@H]3CC[C@@]21C", "Potency": "inactive"}
{"compound": "CC(C)(C)[C@H](NC(=O)c1ccc(N)c(Cl)c1)C(=O)N1CCC[C@@H]1C(=O)N[C@H](C#N)CC(=O)O", "outcome": "inactive [at 4.96 µM]"}
{"compound": "CC1(C)[C@H]2CC[C@]3(C)[C@@H](C(=O)C=C4[C@@H]5C[C@@](C)(C(=O)O)CC[C@]5(C)CC[C@]43C)[C@@]2(C)CC[C@@H]1O", "Potency": "inactive"}
{"compound": "O=C(NCc1ccccc1)[C@H](Cc1ccccc1)NC(=O)[C@@H]1O[C@@H]1C(=O)NCCc1ccc(O)cc1", "Potency": "inactive"}
{"compound": "COC1CCC(C(=O)c2ccc3nc4c(cc3c2)CCCO4)CC1", "note": "(stereo unspecified)", "Potency": "inactive"}
{"compound": "NC1CCC(Nc2nc(Nc3ccc(C(=O)N4CCCCC4)cc3)c3ncn(-c4cccc(F)c4)c3n2)CC1", "note": "(stereo unspecified)", "Potency": "inactive"}
{"compound": "Clc1cccc(-n2nnnc2NCc2ccccc2Oc2ccccn2)c1Cl", "Potency": "inactive"}
{"compound": "COc1cc(/C=C/C(=O)OC2CC3CCC2(C)C3(C)C)ccc1O", "note": "(stereo unspecified)", "Potency": "inactive"}
{"compound": "C=CC1=C(C(=O)O)N2C(=O)[C@@H](NC(=O)C(=NO)c3csc(N)n3)[C@H]2SC1", "Potency": "inactive"}
